Holding throughout (experiment): DAPPL (digital affinity profiling via proximity ligation, sequencing); 10 mM Tris-HCl pH 7.5, 50 mM NaCl, 1 mM DTT, 4% glycerol, room temperature, 30 min; GST-TFs on glutathione beads, 16-mer random dsDNA library, 0.1% formaldehyde crosslink after washing; high values mean tight binding
Holding throughout (conditions): protein: recombinant; tags: N-terminal GST; dsDNA, one strand shown

One assay has as its target T1, FLI1 (Homo sapiens, UniProt Q01543 1-452).
T1 sequence: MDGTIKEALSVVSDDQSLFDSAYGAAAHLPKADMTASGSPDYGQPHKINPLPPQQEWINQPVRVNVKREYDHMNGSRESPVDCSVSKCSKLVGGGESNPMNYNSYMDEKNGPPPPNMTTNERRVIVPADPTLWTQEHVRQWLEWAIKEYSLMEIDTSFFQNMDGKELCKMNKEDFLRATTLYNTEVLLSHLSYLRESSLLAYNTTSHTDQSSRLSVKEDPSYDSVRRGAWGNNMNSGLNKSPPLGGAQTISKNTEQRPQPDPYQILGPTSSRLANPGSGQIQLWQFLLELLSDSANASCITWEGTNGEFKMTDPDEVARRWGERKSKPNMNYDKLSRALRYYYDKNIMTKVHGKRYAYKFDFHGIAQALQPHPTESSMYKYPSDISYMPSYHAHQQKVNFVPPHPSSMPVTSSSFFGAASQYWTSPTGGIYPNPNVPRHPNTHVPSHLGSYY
A digest of the protocol:
(§1)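 Binding signal is defined as a hexamer's read frequency for one factor over its frequency for the tag-only sample. To obtain reads, GST-fused human transcription factors were expressed in yeast, captured on glutathione beads, barcoded with DNA and pooled with that sample. Pools met 200 nmole of a 16-mer random double-stranded DNA library in Tris/NaCl/DTT/glycerol buffer for 30 min at room temperature before washing, 0.1% formaldehyde crosslinking, proximity ligation (BsaI/T4 ligase, 1 h, 37 °C), PCR and Illumina NextSeq500 sequencing.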

The target of the next assay is T2, ELK1 (Homo sapiens, UniProt P19419 1-428).
T2 sequence: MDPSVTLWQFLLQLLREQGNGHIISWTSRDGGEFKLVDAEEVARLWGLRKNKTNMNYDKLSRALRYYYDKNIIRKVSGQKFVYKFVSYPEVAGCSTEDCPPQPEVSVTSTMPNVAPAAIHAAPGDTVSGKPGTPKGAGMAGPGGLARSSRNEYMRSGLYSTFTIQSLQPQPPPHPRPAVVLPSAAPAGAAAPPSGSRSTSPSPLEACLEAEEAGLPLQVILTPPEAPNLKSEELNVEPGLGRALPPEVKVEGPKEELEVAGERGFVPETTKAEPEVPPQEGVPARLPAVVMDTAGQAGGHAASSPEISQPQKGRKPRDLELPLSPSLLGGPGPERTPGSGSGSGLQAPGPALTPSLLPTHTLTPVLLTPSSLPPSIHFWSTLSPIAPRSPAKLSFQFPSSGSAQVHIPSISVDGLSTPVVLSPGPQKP
Summed up:
as §1

In another assay the target is T3, GABPA (Homo sapiens, UniProt Q06546 1-454).
T3 sequence: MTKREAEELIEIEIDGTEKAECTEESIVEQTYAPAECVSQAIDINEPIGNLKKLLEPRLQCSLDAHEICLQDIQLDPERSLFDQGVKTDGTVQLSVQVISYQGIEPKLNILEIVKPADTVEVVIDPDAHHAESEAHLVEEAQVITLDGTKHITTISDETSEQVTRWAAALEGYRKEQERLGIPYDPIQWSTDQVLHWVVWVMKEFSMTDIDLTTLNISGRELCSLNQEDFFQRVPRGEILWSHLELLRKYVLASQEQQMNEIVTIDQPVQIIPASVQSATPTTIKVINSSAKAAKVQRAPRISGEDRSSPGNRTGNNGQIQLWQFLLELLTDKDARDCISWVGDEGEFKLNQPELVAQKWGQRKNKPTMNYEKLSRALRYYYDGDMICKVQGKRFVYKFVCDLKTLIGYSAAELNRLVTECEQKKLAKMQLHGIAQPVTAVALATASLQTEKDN
A digest of the protocol: as §1

The target in another assay is T4, ERG (Homo sapiens, UniProt P11308 1-479).
T4 sequence: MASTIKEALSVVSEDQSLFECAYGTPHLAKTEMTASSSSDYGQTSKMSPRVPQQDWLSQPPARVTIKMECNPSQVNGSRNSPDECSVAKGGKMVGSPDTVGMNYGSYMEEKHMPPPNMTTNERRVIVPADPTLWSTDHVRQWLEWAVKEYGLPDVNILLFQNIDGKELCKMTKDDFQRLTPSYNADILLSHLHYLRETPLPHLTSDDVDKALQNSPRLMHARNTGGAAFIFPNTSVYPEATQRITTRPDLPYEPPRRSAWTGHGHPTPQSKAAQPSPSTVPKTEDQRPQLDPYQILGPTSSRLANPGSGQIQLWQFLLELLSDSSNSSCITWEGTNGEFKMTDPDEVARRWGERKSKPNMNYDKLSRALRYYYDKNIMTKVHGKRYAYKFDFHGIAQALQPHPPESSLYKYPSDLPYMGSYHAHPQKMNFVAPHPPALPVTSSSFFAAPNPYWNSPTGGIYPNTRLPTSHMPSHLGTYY
A digest of the protocol:
as §1

For the next assay, the target named is ELF1 (Homo sapiens, UniProt P32519 1-619). Summed up:
as §1

A further assay deals with T5, EHF (Homo sapiens, UniProt Q9NZC4 1-300).
T5 sequence: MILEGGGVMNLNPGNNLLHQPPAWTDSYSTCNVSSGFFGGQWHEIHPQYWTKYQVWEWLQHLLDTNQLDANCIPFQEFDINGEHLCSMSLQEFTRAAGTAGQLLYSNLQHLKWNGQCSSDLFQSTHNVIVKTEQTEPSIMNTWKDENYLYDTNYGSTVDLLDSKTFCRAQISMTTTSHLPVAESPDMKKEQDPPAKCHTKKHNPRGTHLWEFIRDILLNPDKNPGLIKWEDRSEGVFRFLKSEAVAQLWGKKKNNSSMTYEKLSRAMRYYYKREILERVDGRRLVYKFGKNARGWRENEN
A digest of the protocol:
as §1

The target of a further assay is SPI1 (Homo sapiens, UniProt P17947 1-270). A digest of the protocol: as §1
In a further assay the target is SPIB (Homo sapiens, UniProt Q01892 1-262). Summed up: as §1
Chain of SPIB (Q01892 whole entry): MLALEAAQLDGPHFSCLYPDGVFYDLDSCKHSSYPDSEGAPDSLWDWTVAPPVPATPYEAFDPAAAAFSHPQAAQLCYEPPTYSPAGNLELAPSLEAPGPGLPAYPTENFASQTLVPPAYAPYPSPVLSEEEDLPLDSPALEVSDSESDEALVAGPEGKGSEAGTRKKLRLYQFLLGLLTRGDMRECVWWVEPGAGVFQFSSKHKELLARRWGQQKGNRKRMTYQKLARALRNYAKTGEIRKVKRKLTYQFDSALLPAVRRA
Another assay concerns the target T6, ELK3 (Homo sapiens, UniProt P41970 1-407).
T6 sequence: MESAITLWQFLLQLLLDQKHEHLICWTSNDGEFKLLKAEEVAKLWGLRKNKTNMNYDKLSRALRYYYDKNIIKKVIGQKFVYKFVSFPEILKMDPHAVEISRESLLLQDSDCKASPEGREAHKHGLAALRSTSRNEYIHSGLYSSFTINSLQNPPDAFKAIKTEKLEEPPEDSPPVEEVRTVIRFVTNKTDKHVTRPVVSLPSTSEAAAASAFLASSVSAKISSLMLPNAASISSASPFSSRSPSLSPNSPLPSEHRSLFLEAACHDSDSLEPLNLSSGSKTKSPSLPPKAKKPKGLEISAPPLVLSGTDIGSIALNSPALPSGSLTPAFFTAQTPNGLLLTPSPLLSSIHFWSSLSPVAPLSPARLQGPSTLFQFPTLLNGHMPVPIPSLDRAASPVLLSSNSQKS
Summed up: as §1

A further assay has as its target T7, FEV (Homo sapiens, UniProt Q99581 1-238).
T7 sequence: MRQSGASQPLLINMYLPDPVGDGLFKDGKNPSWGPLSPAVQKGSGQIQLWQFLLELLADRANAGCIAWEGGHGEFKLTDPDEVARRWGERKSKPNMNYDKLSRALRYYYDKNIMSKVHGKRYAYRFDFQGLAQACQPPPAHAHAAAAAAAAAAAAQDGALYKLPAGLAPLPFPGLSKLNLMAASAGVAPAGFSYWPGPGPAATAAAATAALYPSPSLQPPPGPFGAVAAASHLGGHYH
Summed up:
as §1

A further assay deals with ETV5 (Homo sapiens, UniProt P41161 1-510). Summed up: as §1
Chain of ETV5 (P41161 whole entry): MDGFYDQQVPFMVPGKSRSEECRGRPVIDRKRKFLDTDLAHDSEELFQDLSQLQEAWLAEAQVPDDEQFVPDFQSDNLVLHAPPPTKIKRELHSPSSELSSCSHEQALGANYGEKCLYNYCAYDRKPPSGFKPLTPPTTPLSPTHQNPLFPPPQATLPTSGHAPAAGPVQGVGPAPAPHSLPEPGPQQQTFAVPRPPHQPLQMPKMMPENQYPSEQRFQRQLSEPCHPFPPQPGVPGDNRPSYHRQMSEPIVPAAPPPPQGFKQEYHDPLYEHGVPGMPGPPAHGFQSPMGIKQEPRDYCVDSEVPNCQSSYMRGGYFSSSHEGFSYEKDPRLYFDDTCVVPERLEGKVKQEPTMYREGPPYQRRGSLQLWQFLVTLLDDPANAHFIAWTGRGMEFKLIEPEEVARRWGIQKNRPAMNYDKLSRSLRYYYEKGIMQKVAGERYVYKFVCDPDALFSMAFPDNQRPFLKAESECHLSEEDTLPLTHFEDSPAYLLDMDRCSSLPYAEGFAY
Another assay addresses T8, SPIC (Homo sapiens, UniProt Q8N5J4 1-248).
T8 sequence: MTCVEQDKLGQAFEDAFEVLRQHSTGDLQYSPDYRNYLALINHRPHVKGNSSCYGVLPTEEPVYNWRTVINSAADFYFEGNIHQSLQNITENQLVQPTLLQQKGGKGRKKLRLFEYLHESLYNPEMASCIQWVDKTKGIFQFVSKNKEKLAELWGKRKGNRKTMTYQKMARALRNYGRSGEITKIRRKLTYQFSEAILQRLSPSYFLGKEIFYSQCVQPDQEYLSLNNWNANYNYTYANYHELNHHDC
A digest of the protocol:
as §1

The target of another assay is ELF4 (Homo sapiens, UniProt Q99607 1-663). Summed up:
as §1

The target of a further assay is T9, ELK4 (Homo sapiens, UniProt P28324-2 1-405).
T9 sequence: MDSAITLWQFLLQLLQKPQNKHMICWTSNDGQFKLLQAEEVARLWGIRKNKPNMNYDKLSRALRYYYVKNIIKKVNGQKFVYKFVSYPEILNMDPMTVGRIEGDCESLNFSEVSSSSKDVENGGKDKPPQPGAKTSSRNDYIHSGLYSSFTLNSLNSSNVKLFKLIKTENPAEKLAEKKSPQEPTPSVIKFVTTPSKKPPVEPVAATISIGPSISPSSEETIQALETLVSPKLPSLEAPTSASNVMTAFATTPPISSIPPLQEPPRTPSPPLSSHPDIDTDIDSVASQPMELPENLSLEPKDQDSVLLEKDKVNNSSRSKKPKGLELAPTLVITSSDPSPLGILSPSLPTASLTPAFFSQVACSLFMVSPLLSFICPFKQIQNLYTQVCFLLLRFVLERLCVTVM
Summed up:
as §1

The next assay deals with T10, ETV2 (Homo sapiens, UniProt O00321 1-342).
T10 sequence: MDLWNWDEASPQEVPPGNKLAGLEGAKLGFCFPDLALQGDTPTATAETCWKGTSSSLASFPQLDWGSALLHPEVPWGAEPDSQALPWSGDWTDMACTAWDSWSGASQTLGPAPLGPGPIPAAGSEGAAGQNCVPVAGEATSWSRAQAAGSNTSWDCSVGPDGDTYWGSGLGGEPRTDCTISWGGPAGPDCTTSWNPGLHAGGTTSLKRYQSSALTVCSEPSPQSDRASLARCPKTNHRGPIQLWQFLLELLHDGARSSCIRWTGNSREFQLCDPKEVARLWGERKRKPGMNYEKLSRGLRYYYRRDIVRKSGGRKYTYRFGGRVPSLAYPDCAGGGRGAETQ
A digest of the protocol: as §1

A further assay has as its target T11, ELF3 (Homo sapiens, UniProt P78545 1-371).
T11 sequence: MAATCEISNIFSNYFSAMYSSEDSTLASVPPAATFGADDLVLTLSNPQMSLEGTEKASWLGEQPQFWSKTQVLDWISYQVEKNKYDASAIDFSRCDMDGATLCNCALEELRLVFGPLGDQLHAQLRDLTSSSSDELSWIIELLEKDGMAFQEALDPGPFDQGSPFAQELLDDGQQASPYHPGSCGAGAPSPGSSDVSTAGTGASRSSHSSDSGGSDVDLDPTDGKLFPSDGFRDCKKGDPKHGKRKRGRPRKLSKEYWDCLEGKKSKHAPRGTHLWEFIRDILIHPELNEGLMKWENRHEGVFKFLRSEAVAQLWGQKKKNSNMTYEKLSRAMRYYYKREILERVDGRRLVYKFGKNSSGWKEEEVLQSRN
A digest of the protocol: as §1

The target of the next assay is ETV1 (Homo sapiens, UniProt P50549 1-477). Summed up: as §1
Chain of ETV1 (P50549 whole entry): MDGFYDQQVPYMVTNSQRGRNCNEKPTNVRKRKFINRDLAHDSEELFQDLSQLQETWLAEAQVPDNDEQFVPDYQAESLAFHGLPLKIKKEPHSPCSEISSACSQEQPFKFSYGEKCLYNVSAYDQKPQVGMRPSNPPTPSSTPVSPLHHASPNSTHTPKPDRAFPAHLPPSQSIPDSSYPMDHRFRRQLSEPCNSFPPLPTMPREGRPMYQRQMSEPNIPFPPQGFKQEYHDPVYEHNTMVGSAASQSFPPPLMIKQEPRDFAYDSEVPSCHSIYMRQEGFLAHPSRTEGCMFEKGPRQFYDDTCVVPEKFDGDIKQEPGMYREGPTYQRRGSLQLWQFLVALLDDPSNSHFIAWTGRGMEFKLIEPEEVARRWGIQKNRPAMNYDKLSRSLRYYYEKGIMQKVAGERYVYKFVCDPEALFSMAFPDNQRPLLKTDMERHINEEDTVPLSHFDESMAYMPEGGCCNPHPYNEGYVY

The values that follow come from article PMC7862700, “An all-to-all approach to the identification of sequence-specific readers for epigenetic DNA modifications on cytosine”.

Chain of ELF4 (Q99607 whole entry): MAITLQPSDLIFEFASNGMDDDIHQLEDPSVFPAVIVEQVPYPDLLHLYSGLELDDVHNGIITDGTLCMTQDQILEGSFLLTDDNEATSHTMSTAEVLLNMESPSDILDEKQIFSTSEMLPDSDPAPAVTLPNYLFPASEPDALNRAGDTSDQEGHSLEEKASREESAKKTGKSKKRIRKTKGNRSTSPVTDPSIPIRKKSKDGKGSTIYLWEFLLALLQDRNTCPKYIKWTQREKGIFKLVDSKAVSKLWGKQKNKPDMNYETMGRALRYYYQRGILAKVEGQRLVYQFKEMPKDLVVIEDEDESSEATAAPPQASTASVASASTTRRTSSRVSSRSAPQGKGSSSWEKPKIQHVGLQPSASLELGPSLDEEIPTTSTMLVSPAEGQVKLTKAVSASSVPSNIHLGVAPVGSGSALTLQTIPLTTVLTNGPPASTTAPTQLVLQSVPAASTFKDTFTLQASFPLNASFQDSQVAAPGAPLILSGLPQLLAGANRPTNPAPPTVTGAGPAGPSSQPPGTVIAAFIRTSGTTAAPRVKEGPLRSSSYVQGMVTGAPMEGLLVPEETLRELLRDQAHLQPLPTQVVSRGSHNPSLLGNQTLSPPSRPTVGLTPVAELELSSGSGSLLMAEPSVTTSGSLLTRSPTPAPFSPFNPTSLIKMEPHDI
Chain of ELF1 (P32519 whole entry): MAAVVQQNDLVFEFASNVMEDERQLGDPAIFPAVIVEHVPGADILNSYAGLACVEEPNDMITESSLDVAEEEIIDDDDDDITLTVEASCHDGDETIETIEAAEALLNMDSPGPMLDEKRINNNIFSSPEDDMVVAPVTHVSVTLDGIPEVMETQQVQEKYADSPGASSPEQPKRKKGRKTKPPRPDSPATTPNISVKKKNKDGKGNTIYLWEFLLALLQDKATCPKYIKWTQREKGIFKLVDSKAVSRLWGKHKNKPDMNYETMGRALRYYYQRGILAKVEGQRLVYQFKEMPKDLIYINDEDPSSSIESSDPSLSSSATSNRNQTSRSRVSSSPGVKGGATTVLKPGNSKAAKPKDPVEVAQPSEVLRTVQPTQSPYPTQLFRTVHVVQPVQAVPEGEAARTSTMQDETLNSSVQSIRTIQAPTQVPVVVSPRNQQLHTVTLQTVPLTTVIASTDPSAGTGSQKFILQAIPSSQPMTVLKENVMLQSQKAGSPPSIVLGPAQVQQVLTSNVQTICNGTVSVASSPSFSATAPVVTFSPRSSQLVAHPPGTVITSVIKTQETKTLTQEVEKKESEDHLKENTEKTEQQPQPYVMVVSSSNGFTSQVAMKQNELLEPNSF

For CCGTCA, the binding signal was 1.24 fold enrichment (6-mer frequency, TF over GST control) with FLI1; 1.3 fold enrichment (6-mer frequency, TF over GST control) in the assay with ELK1; 1.19 fold enrichment (6-mer frequency, TF over GST control) in the assay with GABPA; 1.31 fold enrichment (6-mer frequency, TF over GST control) in the assay with ERG; 1.28 fold enrichment (6-mer frequency, TF over GST control) with ELF1; 1.16 fold enrichment (6-mer frequency, TF over GST control) with EHF. In addition, the binding signal with SPI1 was 1.18 fold enrichment (6-mer frequency, TF over GST control); with SPIB, 1.2 fold enrichment (6-mer frequency, TF over GST control); in the assay with ELK3 it was 1.15 fold enrichment (6-mer frequency, TF over GST control); with FEV, 1.19 fold enrichment (6-mer frequency, TF over GST control); with ETV5, 1.23 fold enrichment (6-mer frequency, TF over GST control); with SPIC it was 1.13 fold enrichment (6-mer frequency, TF over GST control). Also, the binding signal with ELF4 was 1.26 fold enrichment (6-mer frequency, TF over GST control); with ELK4 it was 1.31 fold enrichment (6-mer frequency, TF over GST control); with ETV2, 1.24 fold enrichment (6-mer frequency, TF over GST control); with ELF3 it was 1.35 fold enrichment (6-mer frequency, TF over GST control); with ETV1, 1.22 fold enrichment (6-mer frequency, TF over GST control).

For ACCCGG, the binding signal in the assay with FLI1 was 1.62 fold enrichment (6-mer frequency, TF over GST control); with ELK1, 1.67 fold enrichment (6-mer frequency, TF over GST control); in the assay with GABPA, 1.62 fold enrichment (6-mer frequency, TF over GST control); with ERG, 1.84 fold enrichment (6-mer frequency, TF over GST control); with ELF1, 1.75 fold enrichment (6-mer frequency, TF over GST control); with EHF, 1.96 fold enrichment (6-mer frequency, TF over GST control). For the same sequence, the binding signal with SPI1 is 1.54 fold enrichment (6-mer frequency, TF over GST control); in the assay with SPIB, 1.77 fold enrichment (6-mer frequency, TF over GST control); with ELK3 it was 1.71 fold enrichment (6-mer frequency, TF over GST control); in the assay with FEV, 1.61 fold enrichment (6-mer frequency, TF over GST control); with ETV5, 1.89 fold enrichment (6-mer frequency, TF over GST control); with SPIC, 1.61 fold enrichment (6-mer frequency, TF over GST control). For the same sequence, the binding signal with ELF4 was 1.7 fold enrichment (6-mer frequency, TF over GST control); with ELK4, 1.52 fold enrichment (6-mer frequency, TF over GST control); in the assay with ETV2 it was 1.63 fold enrichment (6-mer frequency, TF over GST control); with ELF3 it was 1.77 fold enrichment (6-mer frequency, TF over GST control); with ETV1, 1.81 fold enrichment (6-mer frequency, TF over GST control).
